# In PubChem BioAssay AID2284418 (EPA ToxCast):
# Inconclusive results are not listed. Calls of active or inactive are those of the source. Rule for the calls: active = hit-call score of the fitted dose curve at least 0.9, where 1 is the maximum; inconclusive = response in the unintended direction; inactive = score below 0.9.
# Tested on: SRY-box transcription factor 17 (SOX17) Protein Expression, Deisenroth Lab, SOX17 (gene 64321)
# Experiment: CCTE_Deisenroth_DEVTOX-GLR_Meso_SOX17: CCTE's DevTox GLR-Meso Assay Evaluation of SRY-box transcription factor 17 (SOX17) Protein Expression, Deisenroth Lab
# Method: CCTE_Deisenroth_DEVTOX-GLR_Meso assay is a cell-based, multiplex-readout assay that uses RUES2-GLR, a human pluripotent cell line, with measurements taken at 48 hours after chemical dosing in a 384-well microplateCCTE_Deisenroth_DEVTOX-GLR_Meso_SOX17 is 1 of 4 assay components calculated from the CCTE_Deisenroth_DEVTOX-GLR_Meso assay and it measures an the percentage of cells in an endoderm state. Using a type of inducible fluorescent protein reporter, gain-of-signal activity can be used to understand changes in gene expression with fluorescent microscopy. The percentage of SOX17+ cells are determined by calculating the number of SOX17+ cells divided by cell count. To generalize the intended target to other relatable targets, this assay component is annotated to the transcription factor intended target family, where the subfamily is SRY-related HMG-box.Data from the assay component CCTE_Deisenroth_DEVTOX-GLR_Meso_SOX17 was analyzed as 1 assay endpoint. The endpoint is the percent SOX17+ cell population minus the 0.2% DMSO control in the CCTE_Deisenroth_DEVTOX-GLR_Meso assay. This assay endpoint can be referred to as a secondary readout since this assay has produced multiple assay endpoints where this one serves as a measure of endoderm differentiation.
# All assay protocols are aligned to the DevTox GLR-Endo assay workflow. Cells are seeded into 384-well microplates for 24 hours prior to initiating differentiation in defined media for a total duration of 48 hours. A total of two chemical exposures are administered in 24-hour intervals during the 48-hour differentiation period. At the assay termination point, cells are fixed and stained with a fluorescent dye demarcating the nucleus. High-content imaging is used to acquire brightfield and fluorescent channel images across 5 fields per well. Cell identification and mean biomarker fluorescence intensities are calculated with image analysis software to determine the total cell counts for viability assessment and the biomarker expression frequency for each lineage-dependent assay. A typical experimental design tests a 10-point concentration series (1 nM - 200 uM) for 28 compounds in single technical replicate. Assay plate controls include non-differentiated pluripotent cells (baseline control), lineage-specific differentiated cells (differentiation control), and DMSO solvent exposed differentiated cells (solvent control). Experiments typically comprise a minimum of four experimental replicates (n=4).
Structure (SMILES),AC50,outcome
CS(=O)(=O)OCCCCOS(C)(=O)=O,107 µM (active),–
CC/C(=C(/CC)c1ccc(O)cc1)c1ccc(O)cc1,6.47 µM (active),–
CCCC(CCC)C(=O)O,–,inactive
Nc1nc2ncc(CNc3ccc(C(=O)N[C@@H](CCC(=O)O)C(=O)O)cc3)nc2c(=O)[nH]1,–,inactive
O=C1CCC(N2C(=O)c3ccccc3C2=O)C(=O)N1 (centres undefined),–,inactive
CN(Cc1cnc2nc(N)nc(N)c2n1)c1ccc(C(=O)N[C@@H](CCC(=O)O)C(=O)O)cc1,0.0944 µM (active),–
CC1=C(/C=C/C(C)=C/C=C/C(C)=C\C(=O)O)C(C)(C)CCC1,30.2 µM (active),–
Nc1cccc2c1C(=O)N(C1CCC(=O)NC1=O)C2=O (centres undefined),–,inactive
CCN(CC)CCNC(=O)c1c(C)[nH]c(/C=C2\C(=O)Nc3ccc(F)cc32)c1C,0.8 µM (active),–
CC(C)(c1ccc(O)cc1)c1ccc(O)cc1,142 µM (active),–
O=c1[nH]cc(F)c(=O)[nH]1,22.6 µM (active),–
O=C1NS(=O)(=O)c2ccccc21,–,inactive
O=C1NC(=O)C(c2ccccc2)(c2ccccc2)N1,146 µM (active),–
CC1=C(/C=C/C(C)=C/C=C/C(C)=C/C(=O)O)C(C)(C)CCC1,22 µM (active),–
